Compound activity: PubChem, National Center for Advancing Translational Sciences (NCATS)
Sm TGR inh – S. mansoni TGR enzyme inhibition | Q962Y6 | Potency, µM (top dose mostly 114 µM), usual class: inhibitors | purified TGR, DTNB reduction, TNB absorbance 405 nm | actives 3% (n = 360,000); also: nearly all actives have a fitted effect of over 60% in size
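Kinetic colorimetric format: TGR-catalysed, NADPH-driven DTNB reduction monitored via TNB absorbance. Enzyme dispensed at 20 nM; compound exposure 15 min at room temperature before reaction start.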
LASV entry inh – inhibitors of Lassa virus binding or cell entry | Lassa virus pseudotype entry inhibition, cell reporter | Potency, µM (top dose mostly 37.9 µM), actives largely listed as inhibitors | actives 1.2% (n = 300,000); calls by dose curve; tested in HEK293 cells; also: nearly all actives have a fitted effect of over 50% in size
RE007 growth inh – less growth of the S. pombe RE007 Vpr strain; Potency, µM (highest dose often 92.2 µM), usual class: inhibitors; actives 0.21% (n = 360,000); S. pombe RE007 Vpr strain, BacTiter-Glo ATP luminescence, 24 h; active = well fitted falling curve with a large enough effect; inconclusive = small, poorly fitted or top-dose-only effect; inactive = no such curve, though single readings can be large or run the other way; also: nearly all actives have a fitted effect of over 50% in size
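Fission yeast strain RE007, carrying one chromosomally integrated HIV-1 vpr copy, was seeded at OD 0.01 in PMG+AL medium with 23 nL pinned compound. After 24 h at 30 °C and 99% humidity, viability was read by BacTiter-Glo luminescence.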
HCV inh – blocks hepatitis C virus | actives 3.4% (n = 340,000) | AID 651820 | Potency, µM (highest dose often 41.8 µM), usual class: inhibitors | Huh7.5.1 HCVcc-Cre infection, luciferase reporter, 44 h
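Antiviral activity was scored by luciferase reporter output from cells infected with HCVcc-Cre (~0.5 moi) in presence of compound, 44 h infection period, cells seeded 1,000/well 4 h prior.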
MARV entry inh – blocks Marburg virus binding to or entry into cells. Marburg virus pseudotyped entry inhibition, cell reporter. Potency, µM (titrated, usually from 37.8 µM), actives largely listed as inhibitors. actives 1.8% (n = 300,000). AID 540276; calls by dose curve; tested in HEK293 cells
FMDV antiviral – foot and mouth disease virus antiviral activity; FMDV antiviral cell-based qHTS; Potency, µM (titrated, usually from 57.9 µM), hits mostly inhibitors; actives 1.2% (n = 410,000); AID 1159524; calls by dose curve; tested in HEK293T cells; also: read-out not given here; nearly all actives have a fitted effect of over 45% in size
Numbers stand for hits. Only some compounds are listed: those with a hit (about 7.2% of all), similar ones and a draw of the others. Unless noted, calls follow the shape of the dose curve; as a rule, active = well fitted curve in the direction sought with a large enough effect; inconclusive = small, poorly fitted or top-dose-only effect, or another doubt; inactive = no such curve, though single readings can be large; an effect the other way counts as inactive or inconclusive.

`COc1ccc(CCn2c(-c3ccco3)nc3nc4ccccc4nc32)cc1` gave Sm TGR inh 50µM, LASV entry inh inactive, RE007 growth inh inactive, HCV inh inactive, MARV entry inh inconclusive and FMDV antiviral inactive.
CC(=O)ON1C(C)(C)Cc2noc(N)c2C1(C)C was read as Sm TGR inh inactive, LASV entry inh inactive, RE007 growth inh inactive, HCV inh inactive, MARV entry inh inactive and FMDV antiviral inactive.
For O=C(Cc1ccccc1)Nc1cccc(-c2nnc(-c3ccco3)o2)c1 the results were Sm TGR inh inactive, LASV entry inh inactive, RE007 growth inh inactive, HCV inh inconclusive, MARV entry inh inactive and FMDV antiviral inactive.
`O=C1c2oc3ccccc3c(=O)c2C(c2ccc(Br)cc2)N1c1ccccn1` (configuration not stated) gave Sm TGR inh inactive, LASV entry inh inactive and FMDV antiviral inactive.
For COc1ccccc1OCC(=O)Nc1cccc(-c2nnc(-c3ccco3)o2)c1 the results were Sm TGR inh inactive, LASV entry inh inconclusive, RE007 growth inh inactive, HCV inh inconclusive, MARV entry inh 6.3µM and FMDV antiviral inactive.
Screening CC(C)(CS(=O)(=O)[O-])NC(=O)CC[N+](C)(C)CCO returned Sm TGR inh inactive, LASV entry inh inactive, RE007 growth inh inactive, HCV inh inactive, MARV entry inh 2.8µM and FMDV antiviral inactive.
Screening CCOC(=O)c1ccccc1NC(=O)c1sc2ncn(CC)c(=O)c2c1C returned Sm TGR inh inactive, LASV entry inh inactive and FMDV antiviral inactive.
For O=C(NCC(c1ccco1)S(=O)(=O)c1cccs1)c1ccccc1F (configuration not stated) the results were Sm TGR inh 11µM, LASV entry inh inactive and FMDV antiviral inactive.
Cc1ccc(C(=O)NC(=S)Nc2ccc(N3CCOCC3)cc2)cc1C was read as Sm TGR inh inactive, LASV entry inh inactive, RE007 growth inh inactive, HCV inh 7.9µM, MARV entry inh inconclusive and FMDV antiviral inactive.
CCc1ccccc1NC(=O)CSc1nccn1C was read as Sm TGR inh inactive, LASV entry inh inactive, MARV entry inh inactive and FMDV antiviral inactive.
Cc1ccc(C)c(C(=O)c2c(N)c(-c3nc(-c4ccc5c(c4)OCO5)cs3)c3ccccn23)c1 was read as Sm TGR inh inactive, LASV entry inh inactive, MARV entry inh inactive and FMDV antiviral inactive.
Screening COC1=CC(=O)[C@]2(C=C1OC)OC[C@@H]1Oc3c(ccc4c3C=CC(C)(C)O4)C(=O)[C@@H]12 returned RE007 growth inh inactive, HCV inh inactive and FMDV antiviral 16µM.
COc1cc(OC)cc(-c2cc3cc4c(cc3cn2)OCO4)c1 was read as RE007 growth inh inconclusive, HCV inh inconclusive and FMDV antiviral inactive.
`CCC(CO)Nc1nc2ccc(Cl)cc2c2ccccc12` (configuration not stated) gave Sm TGR inh inactive, LASV entry inh inconclusive, RE007 growth inh inactive, HCV inh 3.98µM, MARV entry inh inconclusive and FMDV antiviral inactive.
For CCOC(=O)C1CCCN(C2CC(=O)N(c3ccc(C(C)C)cc3)C2=O)C1 (configuration not stated) the results were Sm TGR inh inconclusive, RE007 growth inh 35.5µM, HCV inh inactive and FMDV antiviral inactive.
Screening Cc1c(Cc2ccccc2)c(=O)oc2c(C)c(OCC(=O)NCC3CCC(C(=O)O)CC3)ccc12 (configuration not stated) returned Sm TGR inh inactive, RE007 growth inh inactive, HCV inh inactive and FMDV antiviral inactive.
Screening Cc1cccc(N2CCN(C(=O)c3cnn(-c4ccccc4Cl)c3C3CCN(C(=O)OC(C)(C)C)CC3)CC2C)c1 (configuration not stated) returned Sm TGR inh inactive, LASV entry inh inconclusive and FMDV antiviral inactive.
Screening COc1ccc(-c2csc(N(CCCN(C)C)C(=O)c3ccc(Br)cc3)n2)cc1 returned Sm TGR inh inactive, LASV entry inh inconclusive, RE007 growth inh inactive, HCV inh inconclusive, MARV entry inh inconclusive and FMDV antiviral inactive.
For COc1cc(/C=N/Nc2cccc(C)c2)cc(Br)c1O the results were Sm TGR inh 45µM, LASV entry inh inactive, RE007 growth inh inactive, HCV inh inactive, MARV entry inh inactive and FMDV antiviral inactive.
CN(C)CCOC1(Cc2ccc(F)cc2)CCC(C(C)(C)C)CC1 (configuration not stated) was read as LASV entry inh inconclusive, RE007 growth inh inactive, HCV inh inactive, MARV entry inh 11µM and FMDV antiviral inactive.
O=C(NNC(=S)Nc1ccc(Cl)c(Cl)c1)c1ccccn1 was read as RE007 growth inh inactive, HCV inh 4.5µM and FMDV antiviral inactive.
Screening Clc1ccccc1-c1ccc2ncnc(NCc3cccs3)c2c1 returned Sm TGR inh inactive and FMDV antiviral inactive.
`Oc1ccc(-c2cnc(-c3ccc(O)cc3)nc2)cc1` gave Sm TGR inh inactive, LASV entry inh 3.2µM, RE007 growth inh inactive, HCV inh inactive, MARV entry inh 1.1µM and FMDV antiviral inconclusive.
CCc1ccc(NC(=O)Cn2nnc(C(=O)NCc3ccc(C)cc3)c2N)cc1 was read as Sm TGR inh inactive, LASV entry inh inactive and FMDV antiviral inactive.
For CCOc1ccc(NC(=O)C2CC(=O)N(c3ccc(C(C)C)cc3)C2)cc1 (configuration not stated) the results were Sm TGR inh inactive, LASV entry inh inactive, MARV entry inh inactive and FMDV antiviral inactive.
For O=C(c1ccccc1)N1CCN(C(=O)c2ccccc2)c2ccccc21 the results were LASV entry inh inconclusive, RE007 growth inh inactive, HCV inh 3.16µM, MARV entry inh inconclusive and FMDV antiviral 35.5µM.
For Cc1cc(C(C)(C)C)c(O)c(C)c1CC1=NCCN1 the results were Sm TGR inh inactive, LASV entry inh inactive, RE007 growth inh inactive, HCV inh inactive, MARV entry inh 16µM and FMDV antiviral inactive.
Screening CN(C)c1ccc(NC(=S)c2ccccn2)cc1 returned Sm TGR inh inactive, LASV entry inh 0.891µM, RE007 growth inh inconclusive, HCV inh inactive, MARV entry inh 0.82µM and FMDV antiviral 2.82µM.
For COc1ccc(CCNc2c(N)n(Cc3ccccc3)c(=O)[nH]c2=O)cc1OC the results were Sm TGR inh inactive, LASV entry inh inactive, RE007 growth inh inactive, HCV inh inactive, MARV entry inh inactive and FMDV antiviral inactive.
`CCN(c1ccccc1)S(=O)(=O)c1ccc(NC(=O)c2cc(=O)c3cc(C)c(C)cc3o2)cc1` gave Sm TGR inh inactive, LASV entry inh inactive, MARV entry inh inactive and FMDV antiviral inactive.
Screening CCOCCCNC(=O)c1[nH]c2cc(C)ccc2c1Sc1ccc(Cl)cc1 returned Sm TGR inh inactive, LASV entry inh inactive, MARV entry inh inconclusive and FMDV antiviral inactive.
